Six1-Eya2 blk: blocks human Six1 binding to Eya2; Q15475+O00167; AlphaScreen GST-Six1/His-Eya2 binding, biochemical; hits give low values; activity change, % (concentration not given with the values); hit rate 0.56% among 360,000; AID 651725; in the data active means activity change below about -65%; inconclusive means mostly about -30% to -63%; further: on the % scale 0 is the no-effect control and ±100 the full control effect
Target sequence (O00167 whole entry, looked up): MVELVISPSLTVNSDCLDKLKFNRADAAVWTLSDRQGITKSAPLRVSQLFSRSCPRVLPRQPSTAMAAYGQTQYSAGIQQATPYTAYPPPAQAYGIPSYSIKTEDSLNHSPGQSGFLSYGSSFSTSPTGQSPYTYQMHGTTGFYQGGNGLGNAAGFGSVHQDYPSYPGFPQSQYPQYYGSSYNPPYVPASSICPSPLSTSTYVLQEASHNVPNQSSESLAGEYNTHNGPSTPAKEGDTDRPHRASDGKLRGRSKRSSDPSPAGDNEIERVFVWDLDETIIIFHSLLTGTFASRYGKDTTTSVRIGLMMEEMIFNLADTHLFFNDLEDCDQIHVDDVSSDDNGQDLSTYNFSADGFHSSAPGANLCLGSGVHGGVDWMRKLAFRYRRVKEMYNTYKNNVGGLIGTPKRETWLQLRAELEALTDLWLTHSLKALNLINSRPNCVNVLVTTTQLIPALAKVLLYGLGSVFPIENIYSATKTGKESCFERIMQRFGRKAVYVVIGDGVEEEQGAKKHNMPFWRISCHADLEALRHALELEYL
Target sequence (Q15475 whole entry, looked up): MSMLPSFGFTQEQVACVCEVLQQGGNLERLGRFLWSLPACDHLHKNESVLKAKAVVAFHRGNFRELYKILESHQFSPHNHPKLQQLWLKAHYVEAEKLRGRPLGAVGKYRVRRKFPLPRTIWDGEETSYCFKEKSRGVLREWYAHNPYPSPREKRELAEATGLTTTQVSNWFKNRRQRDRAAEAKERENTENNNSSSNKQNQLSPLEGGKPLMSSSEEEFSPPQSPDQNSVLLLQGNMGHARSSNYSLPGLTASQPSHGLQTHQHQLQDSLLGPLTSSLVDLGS
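Homogeneous AlphaScreen proximity assay pairing GST-Six1 with His-tagged Eya2 (added as 5X mix: 250 nM and 500 nM) in 50 mM Tris pH 8.0, 300 mM NaCl, 1 mM TCEP. Glutathione donor and nickel acceptor beads; 1 h, 37 °C, dark.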
Eya2 inh: blocks the phosphatase activity of human Eya2. AID 488837. O00167. Potency, µM (titrated, usually from 76.9 µM), for inactives: at the top dose activity, negative = inhibition, hits mostly inhibitors. recombinant Eya2, OMFP fluorescence dephosphorylation (OMFP is methylfluorescein phosphate). hit rate 0.006% among 330,000; further: potency means the concentration at half of the fitted maximal effect; on the % scale 0 is the no-effect control and ±100 the full control effect
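Eya2 (0.2 uM) preincubated 10 min at ambient with compound, then OMFP substrate added at 50 uM; 10 min reaction in 50 mM HEPES pH 7.5, 50 mM NaCl, 5 uM MgCl2, 0.05% BSA, 1 mM DTT. Fluorescence read at Ex 485/Em 525 nm.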
Glioma ERSR ind: induces the endoplasmic reticulum stress response in human glioma cells. U87-MG GRP78 promoter luciferase reporter, 16 h. Potency, µM, for inactives: at the top dose activation, actives largely listed as activators. hit rate 0.02% among 420,000. AID 602332; further: potency means the concentration at half of the fitted maximal effect; series mostly up to about 76 µM; % of control where 0% means no effect; nearly all actives have a fitted effect of over 35% in size
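ERSR induction read as luciferase luminescence (Bright-Glo, 10 min at room temperature) in stably transfected human U87-MG glioma cells exposed to compounds for 16 h, using GRP78 as sensor.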
CtBP-E1A blk: CtBP/E1A binding inhibition; AlphaScreen GST-E1A/His-CtBP binding, 1536-well; hits give low values; activity change, % (no concentration beside the values); hit rate 0.49% among 340,000; AID 651724; in the data active means activity change below about -65%; inconclusive means mostly about -30% to -63%; further: on the % scale 0 is the no-effect control and ±100 the full control effect
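Homogeneous bead-based format: GST-tagged E1A captured on glutathione donor beads, His-tagged CtBP on nickel acceptor beads; compounds precede bead addition by 2 h at 37 °C.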
* marks the source's active call; other numbers are inactive results; ? = inconclusive; . = no result shown; [ ] = another dose, or the depositor's remark. A selection: hits, their analogues and other compounds. The true share with any hit is near 0.58%. Unless noted, the call rests on the fitted dose curve; in most records, active means well fitted curve in the direction sought with a large enough effect; inconclusive means small, poorly fitted or top-dose-only effect, or another doubt; inactive means no such curve, though single readings can be large; an effect the other way counts as inactive or inconclusive.

SMILES | Six1-Eya2 blk | Eya2 inh | Glioma ERSR ind | CtBP-E1A blk
O=C(Oc1c(Cl)cc(Cl)c2cccnc12)c1ccco1 | -92.3* | -15.5% | -2.6% | -14.4
COc1ccc(CN2CCN(C(C)=O)CC2)cc1OC1CCN(C(=O)c2ccc3ccccc3n2)CC1 | . | . | 2.1% | .
c1cncc(-c2nc(NCCCn3ccnc3)c3ccccc3n2)c1 | -72.7* | ? | -5.4% | -11.0
S=C(NN=C(c1ccccc1)c1ccccn1)N(Cc1ccccn1)Cc1ccccn1 | -94.0* | . | -8.8% | 3.7
Cc1ccccc1C(=O)Nc1ccc2c(C#N)c3nc4ccccc4nc3n2c1 | ? | 1.2% | 0.4% | -70.6*
O=C(N/N=C/c1ccccc1O)C1CC(=O)N(c2ccc(F)cc2)C1 (centres undefined) | -69.9* | ? | 0.2% | ?
O=S(=O)(O)c1cc(O)c2c(O)c(N=Nc3cc(Cl)ccc3O)c(S(=O)(=O)O)cc2c1 | -74.7* | ? | -8.5% | -94.7*
NC(=S)N/N=C/c1c(O)ccc2ccccc12 | -90.8* | -11.5% | -3.6% | .
CC1CCN(C2=C(NS(=O)(=O)c3ccccc3)C(=O)c3ccccc3C2=O)CC1 | -72.3* | 1.8% | 0.5% | -84.7*
CC(=O)Nc1cc(C(=O)N2CC3(C)CC2CC(C)(C)C3)cc2ncn(CCc3ccccn3)c12 (centres undefined) | . | . | -5.4% | .
CC(C)(C)c1ccc(OCCNC(=O)c2ncn[nH]2)cc1 | -66.9* | -4.3% | 1.7% | -65.9*
COc1cc(/C=N/NC(=O)c2ccncc2)ccc1OC(=O)c1cccc(Br)c1 | -3.7 | 5.5% | -4.7% | -7.6
CC(C)(C)c1nnc(N/N=C/c2ccccc2O)n(N)c1=O | -91.2* | -10.6% | 0.7% | -2.1
O=C(COc1ccccc1)N1CCN(S(=O)(=O)c2cccs2)CC1 | 1.7 | -5.9% | -1.0% | -3.8
O=C1NCCCC1C(=O)N/N=C/c1ccccc1[N+](=O)[O-] (centres undefined) | -4.5 | 11.7% | -1.3% | -0.9
CC(C)(C)C1=Nn2c(nnc2-c2ccco2)SC1 | -3.5 | 1.7%[15.4 µM] | -2.0% | -6.8
COc1ccc(N2CC(C(=O)Nc3ccc([N+](=O)[O-])cc3Br)CC2=O)cc1 (centres undefined) | -7.3 | -13.5% | -3.5% | -5.5
COc1cccc(/C=N/Nc2ncnc(Cl)c2N)c1O | -88.4* | -6.4% | -0.6% | -79.1*
O=C(NCCCn1ccnc1)C(=O)NCC1OCCN1S(=O)(=O)c1ccc(Br)cc1 (centres undefined) | -0.2 | 11.8% | 0.6% | 9.6
COc1cccc(/C=N/NC(=O)C(=O)NCc2ccco2)c1OC | -2.0 | 5.7% | -0.4% | 1.9
COC(=O)C1CCCCN1Cc1ccc2c(c1)CN(C(=O)c1ccc(C)s1)CCO2 (centres undefined) | . | . | -3.8% | .
CC(C)c1ccc(CN2CCC3(CCC(CNC(=O)c4ccn(C)n4)O3)CC2)cc1 (centres undefined) | . | . | -4.2% | .
Cc1ccc(C(=O)Nc2nc(-c3ccccn3)cs2)s1 | -90.0* | -11.7% | -2.8% | -90.8*
CCN(CCCNc1cc2c(c(N)c1S(=O)(=O)O)C(=O)c1ccccc1C2=O)c1ccccc1 | -65.3* | . | -1.1% | -15.6
COc1cccc(/C=N/Nc2nccnc2Cl)c1O | -79.5* | -0.5% | -13.5% | -92.7*
SMILES | Six1-Eya2 blk | Eya2 inh | Glioma ERSR ind | CtBP-E1A blk
Nc1nc2ccc(C(=O)NCCOC(=O)C3CCCCC3)cc2s1 | -77.1* | -8.5% | -1.2% | .
O=C(N/N=C/c1sc2ccccc2c1O)c1ccccc1 | -86.6* | 4.1% | -2.1% | ?
O=c1nc(N/N=C/c2c[nH]c3ccccc23)cn[nH]1 | -78.2* | -9.0% | -8.0% | -86.3*
O=C(Nc1cc(N2CCOCC2)ncn1)c1ccccc1 | 1.1 | -4.4% | 35.5µM* | -1.4
CCN(CC)c1ccc(N=Nc2ncn[nH]2)cc1 | -68.8* | -19.6% | -4.0% | -73.9*
O=C1CSC(=S)N1/N=C/c1ccc(O)c(O)c1O | -91.0* | ? | -7.1% | -93.7*
Cc1ccc2[nH]c3c(c2c1)CN(C(=O)CC1(c2ccccc2)CC(=O)N(Cc2cccnc2)C1=O)CC3 (centres undefined) | . | . | 0.5% | .
COc1cc(OC)c(OC)cc1CN1CCC(n2cc(C(=O)N3CCCCC3)nn2)CC1 | . | . | -3.0% | .
COc1ccc(C=NNC(=O)c2ccccc2NS(=O)(=O)c2cccs2)cc1O | -22.3 | 3.2% | 0.0% | -14.7
Cn1c(-c2ccncc2)nc2cc(C(=O)N3CCCC3c3nccs3)cc(NC(=O)C3CCC3)c21 (centres undefined) | . | . | -4.9% | .
COc1ccc2oc3cc(NCCN(C)C)ccc3c(=O)c2c1 | -70.3* | . | -9.1% | -74.6*
Fc1ccc2c(c1)C(c1ccc(N3CCOCC3)cc1)=NNC(c1cccs1)=N2 | -23.0 | -21.5% | 0.0% | -22.6
Cc1cc(C(=O)N/N=C/c2cc(Br)cc([N+](=O)[O-])c2O)c2ccccc2n1 | -87.3* | -3.1% | -6.2% | -93.5*
Cc1ccc(Cn2cc(CCC(=O)O)c3ccccc32)cc1 | 3.2 | -1.7% | -4.5% | -65.3*
O=C(CSc1ccc(-c2ccccn2)nn1)N1CCCC1 | -92.0* | -1.0% | 5.9% | 4.7
COc1cc(OC)c2nc(-c3cc4c(c(OC)c3)OCCN(Cc3cn(C)nc3C)C4)cc(C)c2c1 | . | . | 1.5% | .
Cc1c(CCC(=O)NCCCCCC(=O)O)c(=O)oc2cc3occ(-c4ccccc4)c3cc12 | -68.1* | -1.1% | -10.3% | .
COc1ccccc1NC(=S)NN=C(C)c1ccccn1 | -71.8* | . | 1.1% | -81.3*
CC(C)CC(N)c1csc(Nc2ccc(C(F)(F)F)cn2)n1 (centres undefined) | -5.1 | . | -11.6% | ?
O=C(N/N=C/c1cc([N+](=O)[O-])ccc1O)c1cc(-c2ccccc2)nc2ccccc12 | ? | 4.2% | -5.1% | -27.4
COc1cc(/C=C/C(=O)O[C@H]2CC[C@]34C[C@]35CC[C@]3(C)[C@@H]([C@H](C)CCC=C(C)C)CC[C@@]3(C)C5CCC4C2(C)C)ccc1O (some centres undefined) | . | . | 2.2% | .
CSc1nnc(CCNC(=O)c2ccccc2C(F)(F)F)n1-c1ccc(F)cc1 | . | . | -2.9% | .
CC(C)C(=O)Nc1ccc(-c2nc3ccccc3c(=O)o2)cc1 | -76.0* | 5.3% | -7.0% | ?
COc1cccc(/C=N/NC(=O)c2ccncc2)c1OC(=O)c1ccc(Br)cc1 | ? | 7.4% | -2.8% | -81.3*
c1ccc2c(N3CCCCCC3)nc(CN3CCCCC3c3nccs3)nc2c1 (centres undefined) | . | . | -5.3% | .
SMILES | Six1-Eya2 blk | Eya2 inh | Glioma ERSR ind | CtBP-E1A blk
Cc1ccccc1C(=O)Nc1cccc(C(=O)N/N=C/c2cc(Cl)cc([N+](=O)[O-])c2O)c1 | ? | -6.8% | -4.0% | -73.0*
CCNC(=O)c1sc2ncnc(NCCCN3CCOCC3)c2c1C | . | . | -4.4% | .
N/C(=N\NC(=O)Nc1ccc(Cl)cc1)c1ccccn1 | ? | -5.0% | -4.2% | -76.4*
c1ccc(-c2nc(NCCCn3ccnc3)c3oc4ccccc4c3n2)cc1 | ? | 4.5% | -2.9% | -68.1*
Cc1cc(=O)c(C(=O)N(C)CCc2ccccn2)c2n1-c1ccccc1SC(c1ccsc1)C2 (centres undefined) | . | . | -4.1% | .
CC(C)C(=O)Nc1cccc(-c2nc3ccccc3c(=O)o2)c1 | 0.0 | 3.0% | -4.8% | -1.1

High-throughput results: PubChem BioAssay, National Center for Advancing Translational Sciences (NCATS)
